Test systems include EKVX NSCLC; SN12C renal; UO-31 renal; TK-10 renal; ACHN renal; CAKI-1 renal; A498 renal; CCRF-CEM leukemia; MOLT-4 leukemia; SR leukemia.
Assay in all cases: NCI-60 one-dose screen, 48 h (100 = growth as untreated, 0 = no growth, -100 = all killed)
Holding throughout (settings): 10 µM unless noted

Results on 13 compounds are retold here after PubChem BioAssay (NCI).

This is part of a sample that, as a whole, favours compounds with a hit. Of some 83,000 tested, about 20% had one in any assay.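 96-well plates, one dose, 48 hours. Percent growth reported; active if below 10.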 A number with no mark means an inactive call. Activity calls are given as the source filed them.

`COc1ccc(/C=C2\CCC/C(=C\c3ccc(OC)c(OC)c3)C2=O)cc1OC`: the growth was 25.9% in the assay on EKVX NSCLC; 8.6% (active) in the assay on SN12C renal; 19.3% in the assay on UO-31 renal; 7.6% (active) in the assay with TK-10 renal; 8.29% (active) with ACHN renal; 3.35% (active) with CAKI-1 renal. The growth with A498 renal is 35.5%; with CCRF-CEM leukemia, 5.72% (active); in the assay on MOLT-4 leukemia, 6.9% (active); with SR leukemia it was 14.3%.

Turning to `COc1ccc2sc3c(NCCCN)nc4ccccc4c3c(=O)c2c1`, the growth was 57.5% in the assay on EKVX NSCLC; 81.3% with SN12C renal; 67.1% with UO-31 renal; 74.8% in the assay with TK-10 renal; 48.7% in the assay with ACHN renal; 73% with CAKI-1 renal. Further, the growth in the assay on A498 renal is 49.8%; in the assay on CCRF-CEM leukemia it was 0.782% (active); in the assay with MOLT-4 leukemia, -17.3% (active); in the assay with SR leukemia it was 2.94% (active).

Consider `CCCc1c(C)c2sc(=O)[nH]c2[nH]c1=O`, for which the growth with EKVX NSCLC is 98.8%; with SN12C renal, 107%; in the assay with UO-31 renal, 94.8%; with TK-10 renal, 110%; with ACHN renal, 106%; in the assay with CAKI-1 renal, 99%. Moreover, the growth is 112% with A498 renal, 124% in the assay on CCRF-CEM leukemia, 106% in the assay with MOLT-4 leukemia and 109% in the assay on SR leukemia.

For `Oc1[nH]c2ccccc2c1N=Nc1nnc2n1N=C(c1ccccc1)CS2`, the growth is 87.7% in the assay with EKVX NSCLC; 99.1% with SN12C renal; 100% with UO-31 renal; 94% in the assay on TK-10 renal; 94.8% with ACHN renal; 79.4% with CAKI-1 renal. Besides, the growth in the assay with A498 renal was 92.9%; with CCRF-CEM leukemia, 96.6%; in the assay on MOLT-4 leukemia, 88%; with SR leukemia it was 77.3%.

Take `CCN1C(=O)N(CC)C2Nn3c(s/c(=C\c4ccccc4F)c3=O)=NC21` (stereo not given): the growth was 38.4% in the assay on EKVX NSCLC; 53.5% in the assay with SN12C renal; 65.8% in the assay on UO-31 renal; 87.2% in the assay on TK-10 renal; 50.8% with ACHN renal; 48.1% with CAKI-1 renal. The growth was 43.3% in the assay with A498 renal, 34.1% in the assay with CCRF-CEM leukemia, 44% in the assay with MOLT-4 leukemia and 24.5% in the assay on SR leukemia.

`O=C(c1nc2ccccc2[nH]1)C1C(c2cccc([N+](=O)[O-])c2)C2CC3CCCCC3N2[C@@]12C(=O)Nc1cc(Cl)ccc12` (stereo not given in full): the growth is 31.3% in the assay on EKVX NSCLC; 33.2% with SN12C renal; -19.5% (active) with UO-31 renal; 46.9% with TK-10 renal; 21.2% with ACHN renal; 12.2% with CAKI-1 renal. Besides, the growth with A498 renal is -1.86% (active); in the assay on CCRF-CEM leukemia it was 25.5%; in the assay with MOLT-4 leukemia, 8.76% (active); with SR leukemia it was 6.09% (active).

Turning to `O=Cc1c(OCc2cnnn2CC(=O)Nc2ccc(Br)cc2)ccc2ccccc12`, the growth is 82.1% in the assay with EKVX NSCLC; 92.9% with SN12C renal; 66.3% in the assay on UO-31 renal; 93.7% in the assay with TK-10 renal; 80.1% in the assay with ACHN renal; 93.9% in the assay on CAKI-1 renal. Moreover, the growth with A498 renal is 74.4%; in the assay with CCRF-CEM leukemia, 97.4%; with MOLT-4 leukemia it was 93.7%; with SR leukemia, 95.9%.

As for `Cn1nc(C(C)(C)C)cc1NC(=O)Cc1ccc(/C=C2\C(=O)Nc3ccccc32)cc1`, the growth with EKVX NSCLC was 49.1%; with SN12C renal it was 62%; in the assay with UO-31 renal, 52.5%; in the assay with TK-10 renal it was 91.2%; with ACHN renal it was 37.4%; with CAKI-1 renal it was 45.5%. The growth with A498 renal was 62.9%; in the assay with CCRF-CEM leukemia, 35.8%; with MOLT-4 leukemia, 6.12% (active); in the assay on SR leukemia, 34.9%.

On to `O=c1nc2sc3nc4ccccc4cc3cc-2s1`, for which the growth in the assay with EKVX NSCLC was 48%; in the assay on SN12C renal, 101%; in the assay on UO-31 renal, 117%; in the assay with TK-10 renal, 131%; in the assay with ACHN renal, 105%; in the assay with CAKI-1 renal, 137%. For the same compound, the growth was 94.6% in the assay on A498 renal, 127% in the assay with CCRF-CEM leukemia, 120% in the assay on MOLT-4 leukemia and 134% with SR leukemia.

Turning to `COc1cc(/C=C2\CN(C)C/C(=C\c3cc(CN4CCCCC4)c(O)c(OC)c3)C2=O)cc(CN2CCCCC2)c1O`, the growth is 46% in the assay with EKVX NSCLC; 38.2% with SN12C renal; 57% in the assay with UO-31 renal; 57.6% with TK-10 renal; 39% with ACHN renal; 55.9% in the assay with CAKI-1 renal. Further, the growth with A498 renal was 71.1%; with CCRF-CEM leukemia, 19.9%; in the assay with MOLT-4 leukemia, 16.5%; with SR leukemia, 28.5%.

Regarding `OCCNc1nc(Nc2ccc(C3=NN(c4cc(Cl)cc(Cl)c4)C(c4ccc(C(F)(F)F)cc4)C3)cc2)nc(N2CCOCC2)n1` (stereo not given), the growth is 71.4% with EKVX NSCLC; 74.8% with SN12C renal; 72% in the assay on UO-31 renal; 114% in the assay with TK-10 renal; 56.8% in the assay with ACHN renal; 71.3% in the assay with CAKI-1 renal. Moreover, the growth in the assay on A498 renal was 82.4%; in the assay on CCRF-CEM leukemia, 51%; in the assay on MOLT-4 leukemia, 60.2%; with SR leukemia, 70.5%.

For the compound `Nc1nc(N)c2c(n1)NC1(C=C(O)c3ccccc31)C1=C(N2)c2ccccc2C1=O` (stereo not given), the growth with EKVX NSCLC was 113%; in the assay on SN12C renal it was 102%; in the assay with UO-31 renal it was 77.1%; in the assay with TK-10 renal it was 142%; in the assay on ACHN renal, 96.1%; in the assay with CAKI-1 renal, 83.8%. Also, the growth with A498 renal was 109%; in the assay with CCRF-CEM leukemia, 97.3%; in the assay on MOLT-4 leukemia, 104%; with SR leukemia, 134%.

`COc1cccc2cc(N(C)c3nc(C)nc4ccsc34)ccc12`: the growth with EKVX NSCLC is 60.2%; in the assay with SN12C renal it was 25.7%; with UO-31 renal it was 30.5%; in the assay on TK-10 renal, 41.8%; with ACHN renal, 18.9%; in the assay on CAKI-1 renal it was 21.5%. For the same compound, the growth with A498 renal was -9.74% (active); with CCRF-CEM leukemia, 4.65% (active); in the assay with MOLT-4 leukemia, 3.39% (active); with SR leukemia it was 2.36% (active).
